Reference: PubChem BioAssay AID1159580 (chemical genetic matrix, 2015)
“And” between values parts separate entries of the source, which are not always exact repeats. Equal entries are not always repeated. In all, about 5,500 compounds went through this assay and about 2,000 (36%) were called active. About 18% were inconclusive and are not listed. No stated cut-off is given here; in the data, active means normalized growth mostly below about 0.91 (no sharp cut-off); inconclusive means no clear call, values can overlap the other calls; inactive means mostly above about 0.92. Some of the results follow.

Assay: chemical genetic growth profiling, strain panel (AID 1159580);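 further: tested at 20 µM; growth read once vehicle control cultures reached saturation at 30 °C; 1 = growth at the plate median or of vehicle wells; lower values mean less growth of the strain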
Settings: S. cerevisiae deletion strains, growth OD

Measured: normalized growth

CCN(CCCc1ccccc1)CCCc1ccccc1
inactive: locus YAL021C, strain ccr4, active compounds read low 0.915 | locus YAL030W, strain snc1, active compounds read low 0.991 | locus YBL061C, strain skt5, active compounds read low 0.981 | locus YBR009C, strain hhf1, active compounds read low 1.01 | locus YBR021W, strain FUR4, active compounds read low 0.977 | locus YBR023C, strain chs3, active compounds read low 0.96 | locus YBR171W, strain sec66, active compounds read low 0.97 | locus YBR229C, strain ROT2, active compounds read low 1 | locus YBR231C, strain swc5, active compounds read low 0.987 | locus YBR279W, strain paf1, active compounds read low 0.983 | locus YCL011C, strain gbp2, active compounds read low 0.966 | locus YCL016C, strain dcc1, active compounds read low 0.939 | locus YCL029C, strain bik1, active compounds read low 1.02 | locus YCL061C, strain MRC1, active compounds read low 0.965 | locus YCL069W, strain vba3, active compounds read low 0.985 | locus YCR088W, strain abp1, active compounds read low 0.99 | locus YDL005C, strain med2, active compounds read low 0.99 | locus YDL035C, strain GPR1, active compounds read low 0.976 | locus YDL040C, strain nat1, active compounds read low 0.984 | locus YDL074C, strain BRE1, active compounds read low 1.01 | locus YDL101C, strain DUN1, active compounds read low 1.02 | locus YDL134C, strain PPH21, active compounds read low 0.976 | locus YDL185W, strain tfp1, active compounds read low 1.03 | locus YDL192W, strain arf1, active compounds read low 1.02 | locus YDR001C, strain nth1, active compounds read low 0.985 | locus YDR069C, strain doa4, active compounds read low 0.974 | locus YDR101C, strain arx1, active compounds read low 1.03 | locus YDR150W, strain NUM1, active compounds read low 1 | locus YDR159W, strain sac3, active compounds read low 1.01 | locus YDR162C, strain NBP2, active compounds read low 1.01 | locus YDR195W, strain ref2 1.02 | locus YDR297W, strain sur2, active compounds read low 0.99 | locus YDR318W, strain mcm21, active compounds read low 1.01 | locus YDR334W, strain swr1, active compounds read low 0.983 | locus YDR335W, strain msn5, active compounds read low 0.983 | locus YDR388W, active compounds read low 1.02 | locus YDR392W, strain spt3, active compounds read low 0.951 | locus YDR502C, strain sam2, active compounds read low 1.02 | locus YEL003W, strain gim4, active compounds read low 0.99 | locus YEL037C, strain rad23, active compounds read low 0.984 | locus YEL061C, strain CIN8 (second series), active compounds read low 0.988 | locus YEL061C, strain CIN8, active compounds read low 1 | locus YER015W, strain faa2, active compounds read low 0.977 | locus YER016W, strain bim1, active compounds read low 1 | locus YER110C, active compounds read low 1.04 | locus YER111C, strain swi4, active compounds read low 0.962 | locus YER155C, strain BEM2 (second series), active compounds read low 0.99 | locus YER155C, strain BEM2, active compounds read low 0.999 | locus YER167W, strain BCK2, active compounds read low 0.975 | locus YFR010W, strain ubp6, active compounds read low 0.98 | locus YGL078C, strain dbp3, active compounds read low 1.02 | locus YGL086W, strain mad1, active compounds read low 1.01 | locus YGL167C, strain pmr1, active compounds read low 0.983 | locus YGL173C, strain kem1, active compounds read low 0.979 | locus YGL227W, strain vid30, active compounds read low 0.994 | locus YGL240W, strain doc1, active compounds read low 0.971 | locus YGL248W, strain PDE1, active compounds read low 0.997 | locus YGL253W, strain hxk2, active compounds read low 0.978 | locus YGR078C, strain PAC10, active compounds read low 1 | locus YGR135W, strain pre9, active compounds read low 1.01 | locus YGR252W, strain gcn5, active compounds read low 0.945 | locus YHR013C, strain ard1, active compounds read low 0.927 | locus YHR027C, strain rpn1, active compounds read low 0.978 | locus YHR030C, strain SLT2, active compounds read low 1 and 1.01 | locus YHR079C, strain IRE1 (second series), active compounds read low 1.03 | locus YHR079C, strain IRE1, active compounds read low 1.03 | locus YHR094C, strain hxt1, active compounds read low 1.03 | locus YHR129C, strain ARP1, active compounds read low 1 | locus YHR142W, strain chs7, active compounds read low 0.93 | locus YHR200W, strain rpn10, active compounds read low 1.02 | locus YIL066C, strain RNR3, active compounds read low 0.965 | locus YIL073C, strain SPO22, active compounds read low 0.999 | locus YIL125W, strain kgd1, active compounds read low 1.03 | locus YIR030C, strain dcg1, active compounds read low 1.03 | locus YJL092W, strain hpr5, active compounds read low 0.976 | locus YJL095W, strain BCK1 (second series), active compounds read low 0.981 | locus YJL095W, strain BCK1, active compounds read low 1.02 | locus YJL115W, strain asf1, active compounds read low 0.98 | locus YJL129C, strain trk1, active compounds read low 0.956 | locus YJL134W, strain LCB3, active compounds read low 1 | locus YJL154C, strain vps35, active compounds read low 0.977 | locus YJL164C, strain tpk1, active compounds read low 0.97 | locus YJL166W, strain qcr8, active compounds read low 0.93 | locus YJL168C, strain set2, active compounds read low 1.02 | locus YJL187C, strain SWE1 (second series), active compounds read low 1.02 | locus YJL187C, strain SWE1, active compounds read low 0.991 | locus YJR043C, strain POL32, active compounds read low 0.949 | locus YJR066W, strain TOR1, active compounds read low 0.985 | locus YKL009W, strain mrt4, active compounds read low 1.01 | locus YKL068W, active compounds read low 1.01 | locus YKL085W, strain MDH1 (second series), active compounds read low 1 | locus YKL085W, strain MDH1, active compounds read low 1 | locus YKL160W, strain elf1, active compounds read low 0.935 | locus YKR001C, strain vps1, active compounds read low 1.02 | locus YKR026C, strain gcn3, active compounds read low 0.983 | locus YKR091W, strain srl3, active compounds read low 0.99 | locus YLL001W, strain dnm1, active compounds read low 0.914 | locus YLL026W, active compounds read low 0.997 | locus YLL041C, strain sdh2, active compounds read low 0.989 | locus YLR027C, strain aat2, active compounds read low 0.982 | locus YLR039C, strain RIC1, active compounds read low 1.04 | locus YLR058C, strain SHM2, active compounds read low 1.02 | locus YLR102C, strain apc9, active compounds read low 1.02 | locus YLR113W, strain HOG1, active compounds read low 1.01 | locus YLR221C, strain rsa3, active compounds read low 0.961 | locus YLR258W, strain gsy2, active compounds read low 0.973 | locus YLR262C, strain YPT6, active compounds read low 1.06 | locus YLR268W, strain sec22, active compounds read low 1.03 | locus YLR320W, strain mms22, active compounds read low 0.894 | locus YLR330W, strain CHS5, active compounds read low 0.994 | locus YLR342W, strain FKS1 (second series), active compounds read low 0.963 | locus YLR342W, strain FKS1, active compounds read low 0.981 | locus YLR357W, strain rsc2, active compounds read low 0.953 | locus YLR370C, strain arc18, active compounds read low 0.963 | locus YLR371W, strain rom2, active compounds read low 1.02 | locus YLR384C, strain iki3, active compounds read low 0.983 | locus YLR418C, strain cdc73, active compounds read low 0.988 | locus YML016C, strain PPZ1, active compounds read low 1.01 | locus YML032C, strain rad52, active compounds read low 1.01 | locus YML120C, strain ndi1, active compounds read low 0.943 | locus YML124C, strain tub3, active compounds read low 1.02 | locus YMR058W, strain fet3, active compounds read low 0.97 | locus YMR078C, strain ctf18, active compounds read low 1.03 | locus YMR125W, strain sto1, active compounds read low 0.96 | locus YMR129W, active compounds read low 0.984 | locus YMR205C, strain PFK2, active compounds read low 0.952 | locus YMR223W, strain ubp8, active compounds read low 1.02 | locus YMR231W, strain pep5, active compounds read low 0.99 | locus YMR307W, strain GAS1, active compounds read low 1.06 | locus YNL067W, strain RPL9B, active compounds read low 1.02 | locus YNL071W, strain lat1, active compounds read low 0.973 | locus YNL153C, strain GIM3, active compounds read low 1 | locus YNL183C, strain NPR1, active compounds read low 0.957 | locus YNL209W, strain ssb2, active compounds read low 0.975 | locus YNL233W, strain BNI4, active compounds read low 1.03 | locus YNL248C, strain rpa49, active compounds read low 0.951 | locus YNL250W, strain rad50, active compounds read low 1.02 | locus YNL271C, strain bni1, active compounds read low 1.04 | locus YNL298W, strain CLA4, active compounds read low 1.03 | locus YNL307C, strain MCK1, active compounds read low 1.04 | locus YNL322C, strain KRE1 (second series), active compounds read low 0.992 | locus YNR049C, strain mso1, active compounds read low 0.977 | locus YNR052C, strain pop2, active compounds read low 1.03 | locus YOL006C, strain TOP1, active compounds read low 0.909 | locus YOL012C, strain htz1 0.929 | locus YOL147C, strain pex11, active compounds read low 1.03 | locus YOR001W, strain rrp6, active compounds read low 0.982 | locus YOR061W, strain CKA2, active compounds read low 1.01 | locus YOR069W, strain VPS5, active compounds read low 1.01 | locus YOR070C, strain gyp1, active compounds read low 0.979 | locus YOR080W, strain dia2, active compounds read low 0.984 | locus YOR083W, strain WHI5, active compounds read low 0.93 | locus YOR106W, strain vam3, active compounds read low 0.961 | locus YOR136W, strain idh2, active compounds read low 1.03 | locus YOR144C, strain elg1, active compounds read low 1.03 | locus YOR184W, strain ser1, active compounds read low 1.05 | locus YOR231W, strain MKK1, active compounds read low 1.01 | locus YOR265W, strain rbl2, active compounds read low 1 | locus YOR270C, strain vph1, active compounds read low 0.885 | locus YOR290C, strain snf2, active compounds read low 0.919 | locus YOR316C, strain cot1, active compounds read low 1.03 | locus YPL051W, strain arl3, active compounds read low 0.93 | locus YPL078C, strain atp4, active compounds read low 0.932 | locus YPL106C, strain sse1, active compounds read low 0.947 | locus YPL240C, strain hsp82, active compounds read low 0.996 | locus YPL241C, strain CIN2, active compounds read low 1 | locus YPL256C, strain CLN2, active compounds read low 1.01 | locus YPR119W, strain clb2, active compounds read low 1.03 | locus YPR141C, strain kar3, active compounds read low 1.04 | locus YPR163C, strain tif3, active compounds read low 1.05 | locus YPR167C, strain met16, active compounds read low 1.03 | strain wtn01, active compounds read low 1.04
active: locus YAL026C, strain drs2, active compounds read low 0.862 | locus YDR137W, strain rgp1, active compounds read low 0.735 | locus YLR262C, strain YPT6 (second series), active compounds read low 0.701
